Rows were chosen to be rich in hits. Some 1.2% of all compounds tested hit in one or more screens of this group.
PKD1 kinase inh: blocks activity of human protein kinase D1. inhibition, % (test concentration not listed). Q15139. 200,000 tested, 0.056% active. AID 797. PKD1 kinase fluorescence polarization assay; in the data active = inhibition above about 50%
p97 ATPase inh: human p97 ATPase inhibition; P55072; recombinant p97 ATPase, Kinase-Glo ATP luminescence, 3 h; inhibition, % at 8 µM; 220,000 tested, 0.42% active; AID 1481; in the data active = inhibition above about 15%;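 also: 0% = DMSO vehicle and 100% = wells lacking enzyme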
Furin inhibitor: human furin inhibition | P09958 | purified furin, fluorogenic substrate cleavage | inhibition, % at 20 µM or 30 µM | 220,000 tested, 0.061% active | AID 463115; in the data active = inhibition above about 25%
Target sequence (P09958 108-714 limits assumed): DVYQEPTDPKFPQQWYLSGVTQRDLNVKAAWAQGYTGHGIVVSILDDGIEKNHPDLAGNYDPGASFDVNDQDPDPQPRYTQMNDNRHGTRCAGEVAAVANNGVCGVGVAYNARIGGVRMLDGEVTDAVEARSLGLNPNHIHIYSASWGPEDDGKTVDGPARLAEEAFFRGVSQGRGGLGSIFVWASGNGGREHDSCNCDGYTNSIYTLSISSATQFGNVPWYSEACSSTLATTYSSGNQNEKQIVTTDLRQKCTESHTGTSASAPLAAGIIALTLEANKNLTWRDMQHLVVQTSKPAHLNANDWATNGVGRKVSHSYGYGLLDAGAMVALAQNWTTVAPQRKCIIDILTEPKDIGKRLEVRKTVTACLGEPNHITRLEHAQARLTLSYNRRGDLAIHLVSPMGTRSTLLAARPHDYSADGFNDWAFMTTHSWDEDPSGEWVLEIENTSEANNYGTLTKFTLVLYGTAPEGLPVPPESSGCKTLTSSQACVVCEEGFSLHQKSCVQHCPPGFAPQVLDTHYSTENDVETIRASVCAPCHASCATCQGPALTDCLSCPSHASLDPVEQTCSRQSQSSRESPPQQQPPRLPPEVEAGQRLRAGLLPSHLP
SUMO HTRF inh: SUMOylation inhibition; P63279; HTRF SUMOylation assay, SAE1/SAE2 + UBC9, in vitro; inhibition, % at 35 µM; 290,000 tested, 0.36% active; in the data active = inhibition above about 50%, passing the limit was not always enough
FAS-TE inh: FAS thioesterase (human) inhibition. AID 602261. recombinant FAS-TE, OMFH fluorogenic substrate, fluorescence endpoint. inhibition, % at 15 µM. P49327. 360,000 tested, 0.67% active;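 active = compounds whose normalised, plate-corrected inhibition of enzyme fluorescence in the single-dose primary screen is 50% or more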;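 also: 0% = DMSO with enzyme and 100% = substrate without enzyme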
DTT redox prof: compounds producing H2O2 with reducing agent – biochemical, NIH compound library profiling, artefact control for MLSCN library redox annotation, primary screen. DTT-dependent redox cycling H2O2, phenol red/HRP absorbance; 100% = 100 µM peroxide control, 0% = buffer. activation, % at 10 µM. 200,000 tested, 0.03% active. AID 878;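 active = activation of at least 50% relative to the plate's high and low controls in the primary single-dose screen; inactive = activation below 50%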;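 also: compound incubated with DTT at 0.8 mM final as the reducing agent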
FAS-TE inh conf: FAS thioesterase (human) inhibition, confirmation; inhibition, % at 15 µM; AID 624325; recombinant FAS-TE, OMFH fluorogenic substrate, fluorescence; 2,300 tested, 45% active; shares compounds with FAS-TE inh;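 active = compounds inhibiting the enzyme by at least 50% at 15 µM in any one of the replicates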;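 also: 0% = enzyme with DMSO only and 100% = wells lacking enzyme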
Starred values were filed as active, the others as inactive; . = no result shown.

SMILES	PKD1 kinase inh	p97 ATPase inh	Furin inhibitor	SUMO HTRF inh	FAS-TE inh	DTT redox prof	FAS-TE inh conf
CSc1nc(N)nc2c1ncn2CC(=O)NCCCN1CCCC1=O	.	.	.	.	-3	.	.
CC1CCc2nc(NC(=O)CN3CCN(c4ccc(F)cc4)CC3)sc2C1 (configuration not stated)	2	2	-6	12	85*	0	79*
CCN1C(=O)[C@H]2[C@@H](c3ccc(C)cc3)N3C(=O)N(c4cccc(Cl)c4)C(=O)[C@@]3(CC(C)C)[C@H]2C1=O	.	.	.	.	12	.	.
O=C(Nc1cccc(S(=O)(=O)N2CCCCC2)c1)c1ccc(S(=O)(=O)C(F)F)cc1	1	2	-21	-5	59*	-1	39
Cc1ccc(-c2csc(-c3c[nH]c4ccccc34)n2)c(C)c1	0	-2	-14	-4	36	3	.
CCCNC(=O)C1(C)CCCN(Cc2ccc3ccccc3c2)C1 (configuration not stated)	.	.	.	.	-5	.	.
O=C(NCCc1cccs1)C12CN(Cc3ccccc3)CC1C(c1cccc([N+](=O)[O-])c1)=NO2 (configuration not stated)	4	1	-14	0	51*	-3	41
COc1ccc(C2CC23N=C(c2ccccc2)OC3=O)cc1 (configuration not stated)	-2	-7	-13	-8	85*	0	96*
COc1ccc(C2NC(c3ccc(OC)cc3)C(c3ccccc3)C(=O)C2c2ccccc2)cc1 (configuration not stated)	-1	2	-10	-12	62*	0	32
Cc1ccc(S(=O)(=O)N(C)C[C@H]2OCCCC[C@H](C)Oc3ccc(NC(=O)Nc4cccc5ccccc45)cc3C(=O)N([C@@H](C)CO)C[C@H]2C)cc1	.	.	.	.	82*	.	6
O=C1c2ccc(-c3ccc(Cl)c(C(F)(F)F)c3)cc2S(=O)(=O)c2cccc(C(=O)N3CCN(c4ncc(Br)cn4)CC3)c21	.	.	.	.	69*	.	11
O=C(NNc1c(Cl)cc(Cl)cc1Cl)c1cccc([N+](=O)[O-])c1	-7	-6	2	-9	55*	0	58*
Cc1ccc(OCCNC(=O)CCNS(=O)(=O)c2ccc3ccccc3c2)cc1	.	.	.	.	9	.	.
Cc1ccc(S(=O)(=O)N2[C@@H](c3ccc(C(C)(C)C)cc3)C(C(=O)O)=CC[C@H]2c2ccc(Cl)cc2)cc1	.	.	.	.	55*	.	49*
CCOC(=O)c1c2c(n(-c3ccc(OC)cc3)c1C)C(=O)C(=O)c1ccccc1-2	.	.	.	.	46	.	.
CCOCCCn1c(=NC(=O)c2ccco2)c(C(=O)OCC)cc2c(=O)n3cccc(C)c3nc21	.	-1	-42	34	67*	.	2
COc1ccccc1[C@@H]1C(c2cccc(C)c2)=NN(c2ccc(Br)cc2)[C@H]1C(=O)N1CCOC1=O	.	.	.	.	62*	.	17
O=C(Nc1ccc2c(c1)OCO2)c1cc(C2CCCN(C(=O)C3CCCCC3)C2)on1 (configuration not stated)	.	.	.	.	7	.	.
CCOC1=C2CN(S(=O)(=O)c3ccc(C)cc3)[C@H](c3ccccc3)C[C@H]2n2c(=O)n(-c3ccccc3)c(=O)n2C1	.	.	.	.	70*	.	14
CCOC(=O)N1CCN(C(=O)c2cccn3c(=O)c4sccc4nc23)CC1	-5	9	-15	49	-9	0	.
N#Cc1c(/N=C/c2ccc(-c3ccc(C(=O)O)c(Cl)c3)o2)sc2c1CCCC2	.	.	.	.	50*	.	41
C[C@H](CO)N1C[C@H](C)[C@@H](CN(C)Cc2ccc(Cl)c(Cl)c2)Oc2c(NS(=O)(=O)c3ccc(F)cc3)cccc2C1=O	.	.	.	.	54*	.	58*
CC(Sc1nncn1C)C(=O)Nc1ccc(N2CCCCC2)cc1 (configuration not stated)	.	.	.	.	-6	.	.
CCN(C(=O)COC(=O)c1cc(-c2cccc3ccccc23)nc2ccccc12)C1CCS(=O)(=O)C1 (configuration not stated)	3	-1	-16	-14	60*	-1	32
CCOC(=O)C1CCN(S(=O)(=O)c2ccc3c(c2)NC(=O)CS3)CC1	.	.	.	-5	-4	.	.
SMILES	PKD1 kinase inh	p97 ATPase inh	Furin inhibitor	SUMO HTRF inh	FAS-TE inh	DTT redox prof	FAS-TE inh conf
COc1ccc(/C=N/NC(=O)c2ccc(CN3c4cccc5cccc(c45)S3(=O)=O)cc2)cc1	0	1	-10	4	79*	0	10
Cc1ccccc1CSCC(=O)Nc1ccccc1Br	.	.	.	21	14	.	.
COc1cc(OC)c(N(C)S(=O)(=O)c2cccc(C(=O)OCC(=O)N(C)C3CCCCC3)c2)cc1Cl	.	.	.	.	66*	.	11
O=C(NCCCCc1ccccc1)c1cc([N+](=O)[O-])cc([N+](=O)[O-])c1	.	.	.	-17	52*	.	53*
O=C(Nc1ccc(Br)cc1)c1cccc(-n2cnnn2)c1	.	.	.	-2	52*	.	31*
CCOC(=O)C1=C(C)Nc2sc(C(=O)c3ccc(C)cc3)c(N)c2C1c1ccc(C(=O)OC)cc1 (configuration not stated)	0	4	-24	23	67*	1	15
Cc1ccc(Cl)cc1N1CCN(C(c2ccc(C#N)cc2)c2nnnn2C2CCCC2)CC1 (configuration not stated)	-5	2	-21	13	69*	0	-2
Clc1ccc(-c2nc3ccc(Br)cn3c2Cc2ccsc2)cc1	.	.	.	.	9	.	.
CN1CCN(C(=O)c2cccc(-c3cnc4cnc(-c5ccccc5Oc5ccccc5)cn34)c2)CC1	.	.	.	.	8	.	.
COc1ccc(/C=C2\SC(=S)N(CCCC(=O)N3CCOCC3)C2=O)cc1OC	.	.	.	-1	1	.	.
CCOc1ccc(-n2cc(C(=O)Nc3cccc(Cl)c3)c3cc(OC)c(OC)cc3c2=O)cc1	-1	-8	-20	-2	59*	0	19
CCOC(=O)c1cc(-c2ccccc2)sc1NC(=O)C(C)N1C(=O)c2ccccc2C1=O (configuration not stated)	-4	9	-22	-14	57*	0	-2
CCN1C(=O)[C@H]2[C@@H](c3ccc(-c4ccc5c(c4)OCO5)c(OC)c3)N[C@@](Cc3ccccc3)(C(=O)OC)[C@H]2C1=O	.	.	.	.	91*	.	-1
CCCCn1c(CN2CCN(c3cccc(Cl)c3)CC2)nc2c1c(=O)n(C)c(=O)n2C	4	-3	-23	3	71*	-2	54*
Nc1ccc2nc(-c3cccc(-c4nc5ccc(N)cc5[nH]4)n3)[nH]c2c1	.	.	.	-5	3	.	.
CCCCn1nc(C(=O)N(CC(C)C)c2c(N)n(CCCC)c(=O)[nH]c2=O)c2ccccc2c1=O	.	.	.	.	0	.	.
CCc1ccc(C2(O)CC(C(F)(F)F)=NN2C(=O)Cc2ccc([N+](=O)[O-])cc2)cc1 (configuration not stated)	-1	-10	-14	18	52*	0	18
COCCNC(=O)c1cc(-c2ccccc2)nn1CC1CC(c2cccnc2)=NO1 (configuration not stated)	.	.	.	.	-10	.	.
